Source: PubChem
Hits are enriched below; roughly 1.3% of the tested compounds scored in any of these assays.
MazF activator: increases E. coli MazEF RNase cleavage of RNA. activation, % at 20 µM. AID 504720. FAM/BHQ RNA-DNA oligo cleavage fluorescence, 5 h. P0AE70. hit rate 0.32% among 350,000; in the data active = activation above about 50%
Target sequence (P0AE70 whole entry, looked up): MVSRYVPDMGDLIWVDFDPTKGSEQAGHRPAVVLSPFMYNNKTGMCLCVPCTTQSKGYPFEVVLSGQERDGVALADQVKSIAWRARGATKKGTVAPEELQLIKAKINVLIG
CCHFV vOTU inh: blocks the CCHF virus ovarian tumor domain protease | CCHFV vOTU protease, Pep-AMC fluorescence | hit rate 0.55% among 370,000 | inhibition, % at 11.5 µM; in the data active = inhibition above about 30%; also: 0% = vehicle wells with enzyme and 100% = no enzyme wells
Sa RN4220 lethal: kills Staphylococcus aureus RN4220 | hit rate 0.33% among 330,000 | S. aureus RN4220 growth, OD600, 16 h | inhibition, % (test concentration not listed); in the data active = inhibition above about 85%;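 also: plate controls were untreated cells for no effect and reference antibiotic for full effect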
3CLpro inhibitor: SARS-CoV 3CLpro protease inhibition; recombinant SARS-CoV 3CLpro, quenched FRET peptide cleavage; inhibition, % at 6 µM; hit rate 0.14% among 290,000; AID 1706; in the data active = inhibition above about 12%
Sa ugtP lethal: growth inhibition of S. aureus ugtP deletion strain; S. aureus RN4220 ugtP deletion, OD600 growth, 16 h; growth inhibition, % (no concentration beside the values); hit rate 0.54% among 330,000; AID 1259309; in the data active = growth inhibition above about 68%;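 also: plate controls were untreated wells for no effect and antibiotic for full effect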
Mtb betalactam: beta-lactam sensitization of Mtb H37Rv | AID 434955 | hit rate 0.27% among 330,000 | inhibition, % at 25 µM | M. tuberculosis H37Rv growth with meropenem, percent inhibition; call rule not given here;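 also: growth measured after seven days incubation then overnight dye step; 0% = bacteria only wells and 100% = bacteria with antibiotic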
The depositor's hits bear a star; ? = inconclusive; . = not tested or not shown; + = active, no number.

SMILES	MazF activator	CCHFV vOTU inh	Sa RN4220 lethal	3CLpro inhibitor	Sa ugtP lethal	Mtb betalactam
CCn1cc(C(=O)O)c(=O)c2cc(F)c(N3CCNCC3)cc21	.	.	.	-3.3	.	100.0
O=C(NC(=O)c1cccc(F)c1)Nc1nc(-c2ccc(F)cc2)cc(C(F)(F)F)n1	21.2	9.5	5.0	5.0	4.0	-9.4
CC#CCN1c2ccccc2[C@]23CC(C(=O)OC)N(C(=O)OCC)C2=NC(C(=O)OC)=C(C(=O)OC)C13 (some centres not stated)	.	.	3.6	.	0.9	.
O=C(N=c1ccn(-c2nc3ccccc3nc2NS(=O)(=O)c2ccc(Cl)cc2)cc1)c1cccs1	92.2*	-2.6	-3.0	4.8	3.7	0.9
O=S(=O)(c1ccc(F)cc1)N1CCN(c2ccc(-c3ccccc3)nn2)CC1	63.1*	-6.5	8.5	-2.4	1.0	-0.9
C=C1C(=O)OC2CC(C)C3C4OC4C(=O)[C@@]3(C)C(O)C12 (some centres not stated)	.	.	17.3	.	8.6	.
CC(=O)N(C1=C(N)C(=O)c2ccccc2C1=O)C(C)C	9.8	19.5	35.7	-1.1	17.5	4.6
Cc1ccc(C(=O)NNC(=S)NC(=O)COc2ccccc2)cc1	0.8	-6.3	87.8*	0.2	92.2*	98.9
COc1ccc(-c2n(CC(=O)OC3CC(C)CCC3C(C)C)c3ccccc3[n+]2C)cc1 (configuration not stated)	12.3	-2.9	100.6*	5.1	100.5*	.
CCCCn1c(=O)c(C(=O)Nc2ccccc2C)c(O)c2ccccc21	8.7	.	5.5	-3.2	16.5	-7.2
COC(=O)c1ccc(/C=C(\C#N)c2nc3ccccc3s2)cc1	9.5	4.5	28.9	0.5	12.5	25.0
c1ccc(-c2csc3nnc(SCc4ccc5c(c4)OCCO5)n23)cc1	-10.4	6.5	1.6	-1.9	-13.0	19.3
CC(=NNC(=O)c1ccc(F)cc1)c1ccc(N2CCOCC2)cc1	.	.	2.9	.	-1.0	.
Cc1cc2nc3c(=O)[nH]c(=S)[nH]c3nc2cc1NC(=O)C(F)(F)F	+	19.4	2.1	-6.4	2.6	-1.7
Cc1cc(NC(=O)CSc2ccc(Cl)cc2)no1	-4.5	1.2	1.5	4.9	55.2	94.3
Cc1ccc(C#CC[N+]2(CC#Cc3ccc(C)cc3)CCCCC2)cc1	26.2	11.8	3.6	-0.6	96.1*	94.1
CCOc1cc(/C=C2/C(=N)N3C(=NC2=O)SN=C3S(=O)(=O)C(C)C)ccc1OC(=O)c1ccco1	61.8*	20.3	1.1	0.1	-1.0	11.1
O=C(O)c1ccc(NC(=S)NC(=O)C(c2ccccc2)c2ccccc2)cc1	1.1	12.6	23.9	2.2	31.8	-27.4
Cc1cc(/C=C2\NC(=S)N(C)C2=O)ccc1N1CCCC1	213.9*	8.6	9.6	-2.0	-4.8	-5.2
COc1ccc2cc3c(N)c(C(=O)NCc4ccco4)sc3nc2c1	67.4*	8.1	0.5	1.5	7.7	61.9
CC(N=C1CC(C)(C)CC(=O)/C1=C(\O)CCCN1C(=O)c2ccccc2C1=O)C(=O)O (configuration not stated)	.	.	1.3	.	-0.7	.
CC1CN(C(C)CO)C(=O)c2cc(NS(C)(=O)=O)ccc2OC1CN(C)Cc1ccc(C(=O)O)cc1 (configuration not stated)	.	.	3.9	.	-9.1	.
CCCOc1ccc(Cc2c(Cl)nc(SC)nc2OC)cc1	-3.4	3.1	-3.9	-1.4	89.2*	2.1
COc1cccc(-n2c(O)c(C=NCc3ccccn3)c3ccccc3c2=O)c1	3.0	6.1	0.2	-1.1	-4.4	-2.2
O=C(NN=Cc1cc([N+](=O)[O-])ccc1O)C1CCCCC1	.	.	94.7*	.	85.6*	.
SMILES	MazF activator	CCHFV vOTU inh	Sa RN4220 lethal	3CLpro inhibitor	Sa ugtP lethal	Mtb betalactam
Cc1ccc2occ(C=NNC(=O)c3ccc(Cl)cc3)c(=O)c2c1	.	.	-2.4	.	-1.7	.
COc1ccc(/C=C2/CCCC(C(=O)C(F)(F)F)=C2O)cc1OC	210.6*	11.3	7.4	3.9	-0.1	.
Cc1cc(C)n(CC(=O)NC2C(=O)N3C(C(=O)O)=C(CSc4nnc(C)s4)CSC23)n1 (configuration not stated)	1.1	10.2	100.3*	1.3	99.6*	7.2
CCCc1nc2ccccc2c(C(=O)O)c1CC	7.3	11.6	1.5	0.2	5.1	0.1
Cc1cc(-c2ccccc2)cc(-c2ccccc2)[n+]1CCc1ccccc1	10.8	3.2	5.7	.	-6.9	-15.5
CCn1cc(C(=O)O)c(=O)c2cc(F)c(N3CCN(S(=O)(=O)c4ccc5c(c4)OCCO5)CC3)cc21	5.6	3.1	99.9*	-2.2	100.1*	72.1
O=[N+]([O-])c1ccc(O)c(C=NNC(=S)Nc2ccc(Cl)cc2Cl)c1	.	.	83.0	.	99.8*	.
CC(=O)Oc1c(/C=C(\C#N)C(N)=O)[nH]c2ccccc12	596.7*	13.7	96.4*	-10.1	86.6*	.
O=c1c(CO)cc(CO)cc(CO)c1O	9.8	-1.6	0.3	7.1	3.9	0.1
Cc1ccc(Nc2c(-c3ccccn3)nc3cccc(C)n23)cc1	-1.6	14.0	100.7*	2.3	100.4*	97.0
Cc1ccc2cc3c(N)c4c(C)ccc(C)c4nc3nc2c1	55.2*	-4.1	10.2	1.0	-4.9	.
O=C(O)c1cc(C(=O)O)cc(-c2ccc(/C=c3/sc4nc5ccccc5n4c3=O)o2)c1	-45.1	.	.	-0.7	.	.
COc1ccc(C(C)=NNS(C)(=O)=O)c(OC)c1	.	.	7.0	.	13.3	.
Oc1c(Br)cc(C=NNc2ccc(Cl)nn2)cc1Br	.	.	7.3	.	17.6	.
COc1ccc(C(=O)NNC(=S)NC(=O)c2ccco2)cc1	-2.5	10.1	34.0	-3.8	-5.9	95.8
Cc1ccc(C(=O)NC(=Cc2ccco2)C(=O)NCCc2c[nH]c3ccccc23)cc1C	.	.	2.5	.	-7.6	.
O=c1c2ccccc2c(C=NCc2ccccn2)c(O)n1-c1ccccc1	162.2*	10.1	4.4	1.9	4.6	-1.0
Nc1c(C(=O)c2ccc(Cl)cc2)sc2nc3c(cc12)CCC3	70.4*	-8.7	-1.1	-4.5	-13.7	2.1
CC(C)(C)OC(=O)CC1CC=CCC(CC(=O)N(CCO)Cc2ccccc2)C(=O)NC(c2ccccc2)COC1=O (configuration not stated)	.	.	4.7	.	3.7	.
CC(=NOCON=C(C)c1ccc(F)cc1F)c1ccc(F)cc1F	.	.	4.7	.	19.5	.
COc1cc(SSc2cc(OC)cc([N+](=O)[O-])c2N)c(N)c([N+](=O)[O-])c1	14.6	24.8	37.8	-1.7	87.4*	-3.8
CCNC(=S)NN=Cc1ccc(OCC(=O)Nc2ccc(OC)cc2)c(OC)c1	.	.	15.1	.	4.7	.
COc1ccc(CNC(=O)c2cc3c(=O)n4ccccc4nc3n(Cc3cccnc3)c2=N)cc1	556.7*	1.5	2.3	-7.2	4.3	-11.6
CC1CC(=N/N=C2/NC(=O)CS2)CC(C)(C)C1 (configuration not stated)	.	.	1.4	.	2.8	.
CCOC(=O)c1cc2c(=O)n3ccccc3nc2n(Cc2ccc(Cl)cc2)c1=N	+	-12.0	2.2	.	2.7	.
CCc1nnc(NN=Cc2c(C)[nH]c3ccccc23)n1N	.	.	11.6	.	2.1	.
COc1cccc(N2C(=O)[C@H]3C(C(=O)c4cnccn4)=NN[C@H]3C2=O)c1	-61.1	9.0	.	3.0	.	4.8
O=C(NN=Cc1cc([N+](=O)[O-])ccc1O)C1C2CCCCC21 (configuration not stated)	.	.	88.7*	.	75.2	.
